Results filed as inconclusive are left out. Calls of active or inactive are those of the source.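 How the source made its calls, unless noted: active means normalized viability below 100% at a tested concentration; inactive means the rest.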

Assay [1] can be described thus: viability loss in pontine glioma line – cell-based, JHH-DIPG-1, MIPE4.0, CellTiter-Glo, qHTS, dose response (AID 1347062; cut-off not given, nearly all actives have AC50 up to about 27 µM;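 on AC50: cells exposed to compound for two days before readout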). The conditions noted are these: JHH-DIPG-1 viability, CellTiter-Glo ATP luminescence.
A short description of assay [2]: viability loss in pontine glioma line – cell-based, SU-DIPG-IV, MIPE4.0, CellTiter-Glo, qHTS, dose response (AID 1347063; cut-off not given, nearly all actives have AC50 up to about 30 µM;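 further: compound exposure lasted 48 hours before the viability readout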). The note with it: CellTiter-Glo ATP luminescence. In general terms: ATP-based viability assays read luminescence as a measure of living cells.
Assay [3] in a line: viability loss in pontine glioma line – cell-based, SU-DIPG-XIII, MIPE5.0, CellTiter-Glo, qHTS, dose response (AID 1347064; cut-off not given, nearly all actives have AC50 up to about 23 µM;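 on AC50: cells exposed to compound for 48 hours before the viability read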). The conditions noted are these: CellTiter-Glo ATP luminescence.
A short description of assay [4]: viability loss in pontine glioma line – cell-based, SU-DIPG-XXV, MIPE5.0, CellTiter-Glo, qHTS, dose response (AID 1347065; cut-off not given, nearly all actives have AC50 up to about 26 µM;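 further: cells exposed to compound for 48 hours before ATP readout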). The conditions noted are these: CellTiter-Glo ATP luminescence.
The nature of assay [5]: growth inhibition of DIPG cells – cell-based, MIPE4.0 library, CellTiter-Glo luminescence, qHTS (AID 1347066; cut-off not given, nearly all actives have AC50 up to about 30 µM;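 further: cells exposed to compound for 48 hours before readout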). The note with it: SU-DIPG-VI viability, CellTiter-Glo ATP luminescence.
Assay [6] can be described thus: JHH-DIPG-1 glioma cell viability, MIPE5.0 library, CellTiter-Glo luminescence, qHTS (AID 1347067; cut-off not given, nearly all actives have AC50 up to about 26 µM;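 further: cells exposed to compound for 48 hours before readout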). The note with it: JHH-DIPG-1 glioma viability, CellTiter-Glo ATP luminescence.
The nature of assay [7]: growth inhibition of DIPG cells – cell-based, MIPE5.0 library, qHTS (AID 1347068; cut-off not given, nearly all actives have IC50 up to about 30 µM;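 on IC50: cells exposed to compound for 48 hours before viability readout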). The note with it: SU-DIPG-XXV viability. (In general: qHTS replaces the single test concentration by a dilution series.)
Assay [8] is described as follows: viability loss with induced miR-34 in A549 – imaging, A549 dox-inducible miR-34, nuclei and caspase counts, primary screen (AID 1347080;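 active means compounds whose cell count with miR-34 switched on is under 0.7 times the count with it off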). The note with it: A549 miR-34 inducible, Hoechst nuclei count, 48 h.
A short description of assay [9]: MELAS cybrid and Rieske KO viability enhancers – cell-based, MELAS cybrids, Rieske KO mouse fibroblasts, CellTiter-Glo, primary screen (AID 1508586;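 active means mean z-score across replicates of 1.96 or higher in either the MELAS or the Rieske mutant cell line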;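 further: z relative to plate mean and SD of compound and empty wells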). The note with it: low glucose.
Assay [10] can be described thus: viability loss in pontine glioma line – cell-based, SU-DIPG-XIII, MIPE4.0, CellTiter-Glo, qHTS, dose response (AID 1347061; cut-off not given, nearly all actives have AC50 up to about 37 µM;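 further: cells exposed to compound for 48 hours before readout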). The conditions noted are these: CellTiter-Glo ATP luminescence.
Assay [11] is described as follows: compounds altering HSF1 focus formation in cells – imaging, Selleck Cancer Library (AID 1347162; in the data active means plate-normalised HSF1 focus index below about 0.46). The note with it: human cells, HSF1 nuclear foci imaging, at 10 µM; SSMD: measured here: HSF1 foci SSMD mean; cell count: measured here: cell number; plate-normalised HSF1 focus index: stronger effect = lower value.
The nature of assay [12]: drug combination growth inhibition, ovarian cancer – cell-based, oncology-focused library, rucaparib conditional, profiling panel (AID 1508598). The note with it: patient-derived ovarian cancer cells, CellTiter-Glo viability, 144 h, stronger effect = lower value.
Setting [13] is: stronger effect = lower value, cell number ratio, induced over uninduced.
The mark [14] stands for this setting: measured here: relative caspase fold change +Dox/-Dox.
The mark [15] stands for this setting: measured here: total cells with miR-34 induction, stronger effect = lower value.
Setting [16] is: measured here: total cells without miR-34 induction.
The mark [17] stands for this setting: MELAS cybrid survival, CellTiter-Glo 48 h, stronger effect = higher value.
The mark [18] stands for this setting: Rieske KO mouse fibroblast survival, CellTiter-Glo 72 h.

Take `Cc1noc(-c2ccc(CSCCC(=O)O)cc2)c1NC(=O)OC(C)c1ccccc1Cl` (stereo not given): the outcome in assay [1], in assay [2], in assay [3], in assay [4], in assay [5] and in assay [6] was inactive. Also, the result in [7] was inactive. Besides, the fold change in assay [8] (setting [13]) is 0.888 (inactive); in assay [8] (setting [14]), 1.07. Further, the cell count in assay [8] (setting [15]) was found to be 6620; in [8] (setting [16]), 7460. For the same compound, the z-score in assay [9] (setting [17]) is -0.439 (inactive); in [9] (setting [18]) it was 0.718.
As usually defined, the AC50 is the midpoint of the concentration-response curve, whichever way the signal moves. For orientation: IC50 means the concentration at which inhibition is half-maximal. Regarding `Cc1cc(Nc2cc(NC(=O)c3c(Cl)cccc3Cl)ccn2)nc(N)n1`, the concentration at half-maximal activity (AC50) in assay [1] was 18.7 µM (active); in [2] it was 18.7 µM (active); in assay [3], 8.33 µM (active); in [4], 9.34 µM (active); in [6] it was 9.34 µM (active). The half-inhibitory concentration (IC50) in assay [7] is 18.6 µM (active).
On to `C[C@@H](O)[C@H]1C(=O)N2C(C(=O)OCOC(=O)C(C)(C)C)=C(SC3CN(C4=NCCS4)C3)[C@H](C)[C@H]12`, for which the compound was called inactive in [10] and in assay [5].
On to `CC(C)C[C@H](NC(=O)c1cc2ccccc2s1)C(=O)N1CCN(C(=O)[C@H](CO)NS(=O)(=O)c2ccc(Cl)cc2Cl)CC1`, for which the outcome in assay [1] was inactive. Further, the half-maximal activity concentration (AC50) in assay [2] is 20.9 µM (active); in assay [4] it was 20.9 µM (active); in assay [5], 23.5 µM (active).
Take `Cc1cn2c(-c3cn[nH]c3)cnc2c(Nc2ccc(C(=O)N3CCNCC3)cc2F)n1`: the concentration at half-maximal activity (AC50) in assay [10] is 23.5 µM (active); in assay [5] it was 18.7 µM (active).
As for `CN(C1CCc2c(c3ccccc3n2CC(=O)O)C1)S(=O)(=O)c1ccc(F)cc1` (stereo not given), the compound was classed as inactive in [10] and in assay [5]. The fold change in assay [8] (setting [13]) is 1.07 (inactive); in assay [8] (setting [14]), 0.901. The cell count in assay [8] (setting [15]) stood at 6410; in assay [8] (setting [16]), 5990.
Take `Nc1cccc(S(=O)(=O)N2CCCN(S(=O)(=O)c3ccc4c(c3)OCCO4)CC2)c1`: the compound was called inactive in assay [10], in assay [5] and in [7].
As for `CNC1CCC(N(Cc2cccc(-c3ccncc3)c2)C(=O)c2sc3ccccc3c2Cl)CC1` (stereo not given), the AC50 in [1] was 14.8 µM (active); in [2], 16.6 µM (active); in assay [4] it was 11.8 µM (active); in assay [5], 18.7 µM (active); in assay [6], 20.9 µM (active). Moreover, the IC50 in [7] was 9.34 µM (active).
As usually defined, the viability is a read-out of living cells in per cent, often relative to untreated cells. In the case of `Fc1cc(-c2cccc3ncc(-c4cnn(C5CCNCC5)c4)nc23)cc(F)c1CN1CCOCC1`, the AC50 was 20.9 µM (active) in [1]; 18.7 µM (active) in assay [2]; 11.8 µM (active) in [3]; 9.34 µM (active) in assay [4]; 23.5 µM (active) in [5]; 13.2 µM (active) in [6]. Also, the IC50 in [7] is 23.5 µM (active). Further, the values for the fold change in assay [8] (setting [13]) and in assay [8] (setting [14]) were 0.713 (inactive) and 0.777, respectively. In addition, the results for the cell count in assay [8] (setting [15]), in [8] (setting [16]) and in assay [11] were 5860, 8220 and 6160, respectively. The compound also displayed an SSMD in assay [11] of -6.26. In addition, the plate-normalised HSF1 focus index in assay [11] is 0.613 (inactive). In addition, the z-score in [9] (setting [17]) was -0.567 (inactive); in [9] (setting [18]), -0.329. The viability in assay [12] (at 0.000305 µM, OCI-C5x cells, with rucaparib 10 µM, 100% = cells with rucaparib alone) was 105% (inactive); in assay [12] (at 0.000305 µM, OCI-C5x cells, without rucaparib), 114% (inactive); in [12] (at 0.000305 µM, OCI-P5x cells, with rucaparib 20 µM, 100% = cells with rucaparib alone), 77.7% (active); in [12] (at 0.000305 µM, OCI-P5x cells, without rucaparib) it was 90.5% (active); in assay [12] (at 0.00122 µM, OCI-C5x cells, with rucaparib 10 µM, 100% = cells with rucaparib alone), 116% (inactive); in assay [12] (at 0.00122 µM, OCI-C5x cells, without rucaparib), 118% (inactive). Also, the viability in assay [12] (at 0.00122 µM, OCI-P5x cells, with rucaparib 20 µM, 100% = cells with rucaparib alone) was 18.8% (active); in [12] (at 0.00122 µM, OCI-P5x cells, without rucaparib), 18.7% (active); in [12] (at 0.00488 µM, OCI-C5x cells, with rucaparib 10 µM, 100% = cells with rucaparib alone), 112% (inactive); in assay [12] (at 0.00488 µM, OCI-C5x cells, without rucaparib) it was 114% (inactive); in [12] (at 0.00488 µM, OCI-P5x cells, with rucaparib 20 µM, 100% = cells with rucaparib alone), 89.3% (active); in [12] (at 0.00488 µM, OCI-P5x cells, without rucaparib), 99.1% (active). In addition, the viability in [12] (at 0.0195 µM, OCI-C5x cells, with rucaparib 10 µM, 100% = cells with rucaparib alone) is 110% (inactive); in [12] (at 0.0195 µM, OCI-C5x cells, without rucaparib) it was 112% (inactive); in assay [12] (at 0.0195 µM, OCI-P5x cells, with rucaparib 20 µM, 100% = cells with rucaparib alone) it was 88.8% (active); in [12] (at 0.0195 µM, OCI-P5x cells, without rucaparib), 91.6% (active); in [12] (at 0.0781 µM, OCI-C5x cells, with rucaparib 10 µM, 100% = cells with rucaparib alone) it was 99.8% (active); in assay [12] (at 0.0781 µM, OCI-C5x cells, without rucaparib) it was 115% (inactive). The viability in assay [12] (at 0.0781 µM, OCI-P5x cells, with rucaparib 20 µM, 100% = cells with rucaparib alone) is 80.3% (active); in [12] (at 0.0781 µM, OCI-P5x cells, without rucaparib), 96% (active); in assay [12] (at 0.313 µM, OCI-C5x cells, with rucaparib 10 µM, 100% = cells with rucaparib alone), 114% (inactive); in assay [12] (at 0.313 µM, OCI-C5x cells, without rucaparib), 120% (inactive); in [12] (at 0.313 µM, OCI-P5x cells, with rucaparib 20 µM, 100% = cells with rucaparib alone) it was 80.6% (active); in assay [12] (at 0.313 µM, OCI-P5x cells, without rucaparib), 89.7% (active). Further, the viability is 124% (inactive) in [12] (at 1.25 µM, OCI-C5x cells, with rucaparib 10 µM, 100% = cells with rucaparib alone); 115% (inactive) in [12] (at 1.25 µM, OCI-C5x cells, without rucaparib); 68.6% (active) in [12] (at 1.25 µM, OCI-P5x cells, with rucaparib 20 µM, 100% = cells with rucaparib alone); 80.5% (active) in assay [12] (at 1.25 µM, OCI-P5x cells, without rucaparib); 29.6% (active) in [12] (at 5 µM, OCI-C5x cells, with rucaparib 10 µM, 100% = cells with rucaparib alone); 15.6% (active) in assay [12] (at 5 µM, OCI-C5x cells, without rucaparib). The viability in assay [12] (at 5 µM, OCI-P5x cells, with rucaparib 20 µM, 100% = cells with rucaparib alone) was 17.1% (active); in assay [12] (at 5 µM, OCI-P5x cells, without rucaparib), 20.9% (active).

The record behind these values is PubChem BioAssay.
